Assay results reported in ChEMBL document CHEMBL3988442, “University of Dundee, Small-Polar-MMV Screening Library” (2021).
Screen size: about 48,000 compounds; about 13,000 (27%) showed an effect of 50% or more. The list shows a part of the results.

Test system: Wolbachia pipientis
Assay: Anti-Wolbachia Cell-Based Screen
Assay type: functional
Design: scale not given: in the data most compounds retested in dose-response had high values
Details: 5 µM

SMILES	Percent Effect [%]
O=C1NC(C(=O)NCc2cccnc2Oc2ccc(F)cc2F)CO1 (stereo unspecified)	106.1
CN(CCCc1cc(-c2ccc(F)cc2)n(C)n1)CC(=O)NC(N)=O	129.4
CC(NC(=O)Nc1nnc(-c2ccccn2)s1)C(=O)OC(C)(C)C (stereo unspecified)	4.269
Cc1noc([C@@H]2C[C@H]3OCC[C@H]3N(Cc3ccoc3)C2)n1	14.51
C=C(C)CN(CC)S(=O)(=O)c1cccc(F)c1C#N	-7.097
Cc1ccc(C)c(C(=O)NCC(c2cccn2C)N2CCCCCC2)c1 (stereo unspecified)	114.5
O=C(O)C(F)(F)F.O=C1CC2(CCCCN2C(=O)c2ccco2)CN1c1cccnc1 (stereo unspecified)	3.429
CCC(CC)(CC(=O)OC)NC(=O)Nc1nnc(-c2ccccn2)s1	-2.114
Cc1cccc(OCCC(=O)N2CCCN(CC(N)=O)CC2)c1C	-3.511
O=C(c1ccno1)N1CC2(CCC(C(=O)N3CCCC3)O2)C1 (stereo unspecified)	1.973
CCN(CC(F)(F)F)C(=O)C1CCCN(Cc2nc(C)c(C)o2)C1 (stereo unspecified)	-1.409
CC(=O)N(Cc1ncc(C)o1)C1CCN(CCNC2CCCCC2)C1 (stereo unspecified)	-4.891
CC(C)(C)CCNc1nccc(-c2c[nH][nH]c2=O)n1	100.4
CS(=O)(=O)CCNCc1ccc(OCc2ccccn2)cc1	-3.882
O=C(NCc1csc2ccc(Cl)cc12)c1cc2n(n1)CCNC2	87.95
O=C(COc1ccccc1)NS(=O)(=O)Cc1ccccc1	9
Nc1nc2c(c(N3CCC(CCn4cccn4)CC3)n1)CCNCC2	1.454
CCCC(C(=O)NC1CCN(S(C)(=O)=O)CC1)n1cccc1 (stereo unspecified)	-3.816
O=C(Cn1cc(C(=O)O)ccc1=O)NCc1ccc(F)c(Cl)c1	13.7
CN(C)Cc1ccccc1CN(C)C(=O)c1ccoc1	83.07
c1ccc(CCN2CCN(c3ccc4nncn4n3)CC2)nc1	-2.088
O=C(O)C(F)(F)F.c1ccc(NC[C@@H]2CCC[C@@H]3CN(c4ncccn4)C[C@@H]32)nc1	13.12

SMILES	Percent Effect [%]
CC(C)OCCN1CCN(C(=O)c2cccc(-n3cccn3)n2)CC1	-4.895
CCOC1CCC2(CCN(C(=O)c3c[nH]cn3)CC2)c2ccccc21 (stereo unspecified)	107.8
Cc1ccc(CN2CC(C(=O)NC(C)C)C3(CCOCC3)C2)s1.O=C(O)C(F)(F)F (stereo unspecified)	1.411
O=C(NCC1CC1)[C@H]1CC[C@@H]2[C@@H](CCN2Cc2ccoc2)O1	3.009
Cc1ccc(CN(C)C(=O)NCC(C)(C)NS(C)(=O)=O)s1	4.932
CS(=O)(=O)CCOCCNc1ccc(C#N)cc1F	-9.887
COC(=O)N1C[C@H]2CC[C@@H]1CN(Cc1cscn1)C2	-5.87
O=C(NCCCn1cncn1)c1ccc(-c2ccco2)[nH]c1=O	2.326
CN(C)C(=O)CO[C@@H]1CN(Cc2ccccc2F)[C@@H]2CCCO[C@@H]21.O=C(O)C(F)(F)F	-3.753
CNC(=O)[C@@H]1C[C@H]2CN(C(=O)c3ccco3)C[C@H]2N1C.O=C(O)C(F)(F)F	-16.64
CN(CCSc1ccccc1)C(=O)c1cn2c(n1)CNCC2	-0.3479
CCS(=O)(=O)NCCNc1c(C#N)cnc2c(F)cc(F)cc12	9.088
O=C(c1cccs1)N1CCc2ncnc(C3CCOC3)c2CC1 (stereo unspecified)	-39.43
CC(C)N(Cc1ccc(C(F)(F)F)nc1)Cc1cnn(C)c1	15.8
COCC(=O)N1CCCC(C(=O)N(C)CCCc2cnn(C)c2)C1 (stereo unspecified)	14.99
Cc1cc(S(C)(=O)=O)c(C)c(S(=O)(=O)NCC2CCC2)c1	-2.164
COCCNC(=O)CN1CC=C(n2c(C)nc(=O)c3ccccc32)CC1	80.87
c1ccc(-c2nc(CN3CCCC(Cn4cncn4)C3)no2)cc1 (stereo unspecified)	-1.614
N#CCCCS(=O)(=O)N1CCCC1CC(=O)c1cccs1 (stereo unspecified)	-18.29
O=C(c1ccco1)N(CC(F)(F)F)C1CCOCC1	-3.164
Cc1ccc(-c2nc(CC(=O)NCC3CCCN(C(C)C)C3)cs2)o1 (stereo unspecified)	19.88
Cc1cc(C(=O)N2CCc3c(nc(-c4ccncc4)[nH]c3=O)C2)no1	-7.817

SMILES	Percent Effect [%]
Cn1cc(N2CCC3(CCN(S(=O)(=O)C4CC4)C3)C2=O)cn1 (stereo unspecified)	-13.56
Cc1ccc(CN2CCOC3(CCN(C(=O)C4CCOC4)CC3)C2)cc1.O=C(O)C(F)(F)F (stereo unspecified)	2.988
CCc1nc(CN2CCCN(C(=O)C3CCOC3)CC2)cs1 (stereo unspecified)	3.952
Cc1cc(C)n(CC2CN(CCC(=O)NC3CCCCC3)CCO2)n1 (stereo unspecified)	118.1
Cc1ccc(-c2cccc(-c3ccn(CCN4CCCC4)n3)c2)nn1	-8.933
Cc1ncc(CN(C)CC(O)c2cccc(C(F)(F)F)c2)s1 (stereo unspecified)	2.292
CCOc1ncccc1C(=O)NCC(O)c1ccc(F)c(F)c1 (stereo unspecified)	-43.97
Cn1ccc(-c2cc(C(=O)N3CCC(O)CC3)c3ccccn23)n1	101.1
Cc1noc(C)c1CS(=O)(=O)CC(=O)NCCc1cccs1	0.1957
COC(=O)c1cccc(CNC(=O)NCCC(F)(F)F)c1	-12.97
CS(=O)(=O)NCc1cnc2n1CCN(Cc1ccsc1)CC2.O=C(O)C(F)(F)F	-2.337
CC(C)c1nc(CN(C)C(=O)Cn2nc3ccccc3n2)no1	-13.5
CC(C)N(CCNC(=O)c1n[nH]c2ccccc12)C(C)C	25.98
Cc1cc(-c2nn(C)c(Cl)c2CN2CCCCC(N)C2)no1 (stereo unspecified)	-8.809
CN1CCC2(CC1)CN(C(=O)c1cccc3cccnc13)CCN2C	-18.03
CCn1c(C)nnc1CN(C)C1CCN(CCCSC)C1 (stereo unspecified)	119.6
Cc1nn(C)c(C)c1CN(C)C(=O)C1COc2ccccc2C1 (stereo unspecified)	-11.47
Cc1noc(C)c1CC(=O)OCc1nc(N)c2ccccc2n1	-18.91
CN(CC(=O)NC1CC1)S(=O)(=O)c1ccc(F)cc1Cl	-5.607
CCOc1ccc(Cl)c(C(=O)N(C)C)n1	-5.446
Cc1noc([C@]23COC[C@H]2CN(C(=O)C2CCOCC2)C3)n1	-8.72
Cc1noc(C)c1CN1CC2(CCCCN2c2cncnc2)CC1=O (stereo unspecified)	1.289

SMILES	Percent Effect [%]
O=C(CCC1CCN(Cc2ccncc2)CC1)Nc1ccccc1Cl	-2.559
Cc1c[nH]nc1C1CCN(c2cnccn2)C1 (stereo unspecified)	87.37
N#CCCN(Cc1ccco1)C(=O)CCCNC(=O)c1ccccc1	3.869
CN(CC(=O)N1CCc2[nH]c3ccccc3c2C1)CC1OCCO1	105.4
Cc1noc(C)c1CN(C)Cc1cnc(N2CCOCC2)nc1	-2.338
CCC1=N[C@@]2(CC[C@@H]3CN(Cc4cccc(Cl)c4)C[C@@H]32)C(=O)N1C.O=C(O)C(F)(F)F	95.01
CN1CCN(Cc2cnc3n2CCN(C(=O)N2CCCC2)C3)CC1	-14.55
CC(C)C(C(=O)NCC1CC1)n1cnc2cc(F)c(F)cc21 (stereo unspecified)	-9.964
O=C(NCCOCCO)c1cccnc1Oc1ccc(Cl)cc1	144.4
Cc1ccc2cnn(CCC(=O)NCc3c(C)nn(C)c3C)c2c1	-12.76
c1ccc(CCN2CCCC(c3noc(C4CC4)n3)C2)cc1 (stereo unspecified)	-7.15
CCC1CN(C)c2ccccc2CN1C(=O)c1c[nH]c(=O)cc1C (stereo unspecified)	123.4
O=C1O[C@@H]2CN(Cc3cccc(F)c3)C[C@@H]2N1CCCN1CCOCC1	11.87
CC(C)OCCC(=O)NCCC(=O)N1CCN(c2ccccn2)CC1	105.6
C[C@]1(O)CN(CCO)CC[C@@H]1Oc1cccc(F)c1	120.3
CS(=O)(=O)CCC(=O)N1C[C@@H]2CC[C@H](C1)N(Cc1ccccc1)C2=O	8.046
Cc1nc(N2CCCC2)nc2c1CCN(Cc1ccsc1)CC2.O=C(O)C(F)(F)F	4.858
CC(C)N1CCO[C@H]2CN(C(=O)c3ccc(N(C)C)cc3)C[C@H]21	-8.625
CC(C)c1nc(C2CCCN(C(=O)CCn3cncn3)C2)no1 (stereo unspecified)	109.8
COC(=O)c1sc(NCc2ccc(N3CCC(O)CC3)c(F)c2)nc1Cl	-2.093
O=C(NC1CCCc2nc(N3CCOCC3)ncc21)C1CCCC1 (stereo unspecified)	122.7
CC(Cn1cccn1)NC(=O)NCc1ccc(S(C)(=O)=O)cc1 (stereo unspecified)	102.2

SMILES	Percent Effect [%]
CS(=O)(=O)CC(=O)N1C[C@H]2CCC[C@@]2(COc2ccccn2)C1.O=C(O)C(F)(F)F	109.7
CCn1nc(C(C)C)cc1C(=O)NCC1CCCN(c2ccccn2)C1 (stereo unspecified)	125
CC(C)c1nc(CNc2nccc(CCC(F)(F)F)n2)cs1	-5.11
Cc1nccn1C1(C(=O)O)CCN(Cc2ccc3nsnc3c2)CC1	4.136
Cc1cccc(CN2C(=O)C[C@H]3[C@@H]2CCN3Cc2ccc(F)cc2)n1.O=C(O)C(F)(F)F.O=C(O)C(F)(F)F	93.32
CN1CCCN(CCCNC2CCc3cc4c(cc32)OCCO4)CC1 (stereo unspecified)	-2.164
O=C1NC2(Cc3ccccc31)CN(CC1CCOCC1)C2	125.6
COC(=O)C(NC(=O)c1ccc(NC2CC2)nc1)c1ccccc1 (stereo unspecified)	-0.3075
O=C(O)C(F)(F)F.O=C(O)C(F)(F)F.c1cc(CN2Cc3nccn3CC(Cn3cncn3)C2)ccn1 (stereo unspecified)	106.6
Cc1nc(NC(C)C)nc2c1CN(Cc1cccs1)CC2	0.7721
O=C(NCCCn1ccnc1)N1CCCC1c1ccncc1 (stereo unspecified)	0.09304
O=C(Nc1ccc(-c2csnn2)cc1)N1CCC(N2CCCC2)C1 (stereo unspecified)	0.9
Cc1nnsc1CN(C)C(=O)CN1CC2(CCNCC2)OC1=O	-6.607
O=C(O)C(F)(F)F.O=C1CO[C@@H]2CN(Cc3cccs3)C[C@H]2N1CC1CC1	3.643
CCCc1noc(C(C)N2CCN(CCn3ccccc3=O)CC2)n1 (stereo unspecified)	-12.82
Cc1c(C(=O)N2CCCC(n3cncn3)C2)cnn1C (stereo unspecified)	111.3
CCc1cnc(CN(C)C(=O)Nc2cnc3c(c2)c(C)nn3C)s1	-8.075
CC(C)C(NC(=O)N1CCN(c2ccc(Cl)cc2)CC1)C(=O)NC1CC1 (stereo unspecified)	0.3878
